JMJD2A Tudor: qHTS Assay for Inhibitors of JMJD2A-Tudor Domain | Lysine-specific demethylase 4A (Homo sapiens), O75164 | AlphaScreen JMJD2A-Tudor / H3K4me3 peptide binding | Potency, µM (titrated, usually from 114 µM), inactives show at the highest dose activity change, negative = inhibition, hits mostly inhibitors | 4.4% of 390,000 active | AID 504339, 2011; further: potency means the concentration at half of the fitted maximal effect; on the % scale 0 is the no-effect control and ±100 the full control effect; nearly all actives have a fitted effect of over 50% in size
Six1-Eya2 blk: qHTS Assay for Inhibitors of the Six1/Eya2 Interaction; activity change, % (test concentration not listed); Homeobox protein SIX1 (Homo sapiens) + Protein phosphatase EYA2 (Homo sapiens), …; AID 651725, 2012; 0.56% of 360,000 active; AlphaScreen GST-Six1/His-Eya2 binding, biochemical; hits give low values; in the data active means activity change below about -65%; inconclusive means mostly about -30% to -63%; further: on the % scale 0 is the no-effect control and ±100 the full control effect
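Compounds are tested against tagged Six1 and Eya2 proteins bridged by glutathione donor and nickel acceptor beads; after a one-hour incubation at 37 °C without light, AlphaScreen emission is recorded.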
CtBP-E1A inh: qHTS Assay for Inhibitors of the CtBP/E1A Interaction | 0.49% of 340,000 active | activity change, % (test concentration not listed) | AlphaScreen GST-E1A/His-CtBP binding, 1536-well; hits give low values | AID 651724, 2012; in the data active means activity change below about -65%; inconclusive means mostly about -30% to -63%; further: on the % scale 0 is the no-effect control and ±100 the full control effect
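GST-E1A and His-tagged CtBP (125 nM each as 5X stock) were preincubated with pin-transferred compound for 2 h at 37 °C in the dark, then glutathione donor and nickel acceptor beads were added for 1 h before AlphaScreen reading.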
G9a block: qHTS Assay for Inhibitors of Histone Lysine Methyltransferase G9a. Histone-lysine N-methyltransferase EHMT2 (Homo sapiens), Q96KQ7. AID 504332, 2011. Potency, µM (series often up to 102 µM), inactives show at the highest dose activity, negative = inhibition, usual class: inhibitors. 8.8% of 350,000 active. G9a H3K9 monomethylation, AlphaScreen, 2 h; further: potency means the concentration at half of the fitted maximal effect; on the % scale 0 is the no-effect control and ±100 the full control effect; nearly all actives have a fitted effect of over 75% in size
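Signal arises when biotinylated H3K9 peptide, once monomethylated, bridges streptavidin donor and antibody-captured acceptor beads. Enzyme at 20 nM was preincubated 15 min with test compounds; peptide 500 nM and SAM 20 uM then reacted for 2 h.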
BAZ2B block: qHTS Assay for Inhibitors of BAZ2B; 4.4% of 360,000 active; AID 504333, 2011; Potency, µM (highest dose often 114 µM), for the others: at the top dose activity change, negative = inhibition, hits mostly inhibitors; Bromodomain adjacent to zinc finger domain protein 2B (Homo sapiens), Q9UIF8; AlphaScreen BAZ2B-H3K14Ac peptide displacement; further: potency means the concentration at half of the fitted maximal effect; on the % scale 0 is the no-effect control and ±100 the full control effect; nearly all actives have a fitted effect of over 60% in size
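Complex of BAZ2B and biotin-H3K14Ac (50 nM apiece) forms over 30 min at RT, then faces library compounds up to 110 uM for another 30 min; AlphaScreen beads added, 20 min dark incubation, luminescence read.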
HP1b binding inh: HTS for Inhibitors of HP1-beta Chromodomain Interactions with Methylated Histone Tails. AID 540317, 2011. 0.56% of 390,000 active. Potency, µM (highest dose often 114 µM), inactives show at the highest dose activity change, negative = inhibition, usual class: inhibitors. AlphaScreen HP1-beta / biotin-H3K9me3 peptide binding. Chromobox protein homolog 1 (Homo sapiens), P83916; further: potency means the concentration at half of the fitted maximal effect; nearly all actives have a fitted effect of over 70% in size
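Compound inhibition of the preformed complex between 50 nM HP1-beta and 50 nM biotinylated H3K9me3 peptide was read by AlphaScreen. Buffer was PBS pH 7.4 with 0.01% Tween-20. Incubations ran 30 min at room temperature, with 10 ug/mL donor/acceptor beads.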
* hit, by the source's call; u = inconclusive; x = no result given; [ ] = another dose, or the depositor's remark. This is a sample that favours compounds with a hit; in the whole collection about 10% have one here. Unless noted, the call rests on the fitted dose curve; in most records, active means well fitted inhibition curve with a large enough effect; inconclusive means small, poorly fitted or top-dose-only effect; inactive means no such curve, though single readings can be large or run the other way.

SMILES	JMJD2A Tudor	Six1-Eya2 blk	CtBP-E1A inh	G9a block	BAZ2B block	HP1b binding inh
CCn1c(-c2cccn(Cc3ccccc3)c2=O)n[nH]c1=S	u	-2.9	-4.0	31.6µM*	-2.0%	18.4%
Cc1cccc[n+]1C1C(c2ccccc2)C(C#N)=C(C(=C=[N-])C#N)NC1(O)C1CC1 (stereo not given)	u	-21.2	-3.9	39.8µM*	-34.6%	-19.2%
COc1ccc(NC(=O)CSc2nnc(C3CC3)n2C)cc1	10µM*	-0.6	-17.8	-7.2%	2.1%	6.2%
O=S(=O)(c1cccc(O)c1)N1CCN(S(=O)(=O)c2c(F)cccc2F)CC1	-21.1%	x	x	x	x	x
CCn1ccnc1CN(C)Cc1cn(-c2ccc(C)cc2)nc1-c1cccc(C)c1	u	-19.0	-18.6	31.6µM*	39.8µM*	u
Cn1c(=O)c(-c2ccc(Cl)cc2)nc2cnc(Oc3ccccc3)nc21	x	x	x	9.0%[12.7 µM]	x	x
COc1ccc(N2CCN(S(=O)(=O)c3ccc(OC)cc3)CC2)cc1	u	-9.1	6.5	25.1µM*	u	u
CCOc1ccc(CNC(=O)Cn2cc3c(n2)-c2c(oc(C(=O)N4CCOCC4)c2C)CC3)cc1	56.2µM*	x	x	u	u	27.3%
O=C1[C@@H](c2ccccc2)CC[C@@H]2C=CC[C@H]3CCN1[C@@H]32	x	-2.6	-0.7	x	x	x
O=S(=O)(Cc1ccccc1)C1CCCCC1O (stereo not given)	-5.6%	12.2	0.4	6.6%	-0.6%	12.3%
Cc1c(N2C(=O)/C(=C3\C(=O)N(CC(=O)O)c4ccccc43)SC2=S)c(=O)n(-c2ccccc2)n1C	-20.4%	-4.5	x	x	79.4µM*	5.5%
O=[N+]([O-])c1ccc(N/N=C2\CC3CC=CC23)cc1 (stereo not given)	u	-13.1	-14.4	44.7µM*	u	16.2%
COc1ccc(OCC(=O)Nc2ccc(S(=O)(=O)N3CCOCC3)cc2)cc1	-11.3%	-2.1	0.9	2.7%[12.7 µM]	-2.4%	23.5%
O=C(Nc1ccc2c(c1)OCCO2)C1c2ccccc2OCC(=O)N1CCc1ccccc1 (stereo not given)	x	-3.1	4.0	x	x	x
Cc1cc(C)n(Cc2n[nH]c(=S)n2Cc2ccccc2)n1	22.4µM*	0.1	-0.1	15.8µM*	-4.7%	43.9%
COCCNC(=O)c1ccc2c(=O)n(CCCN3CCCC3=O)c(=S)[nH]c2c1	u	1.3	-8.7	u	u	14.3%
C=CCn1c(SCC(=O)c2ccc(F)cc2)nnc1-c1ccc2c(c1)OCO2	-21.0%	5.7	-0.7	-8.2%[59 µM]	-13.0%	36.7%
C=C1CCN([C@H](C(=O)OCc2cccc(C)c2)C(C)C)S(=O)(=O)c2ccccc21	31.9%	10.6	-25.0	u	26.3%	89.2%
c1cc(CNc2ccc(N3CCOCC3)cc2)ccn1	-34.3%	-5.6	-4.7	39.8µM*	u	-15.4%
O=C1CSC(c2cccc([N+](=O)[O-])c2)N1CCN1CCCCC1 (stereo not given)	-20.0%	-1.2	x	9.1%	-23.1%	18.0%
Cc1cccc(-n2cc(CN(C)Cc3nccn3C)c(-c3cccc(F)c3)n2)c1	39.8µM*	0.0	x	15.8µM*	u	u
CC[n+]1c(S(=O)(=O)[O-])ccc2ccc(C)cc21	-6.2%	2.5	5.5	-11.6%[59 µM]	1.4%	39.2%
Cc1ccc(CNC(=O)c2cc3c(=O)n(Cc4cccnc4)ccc3nc2C)cc1	-14.7%	x	x	0.5%[59 µM]	-14.7%	29.1%
Cc1ccc(C(=O)N/N=C\c2ccc3c(c2)OCO3)cn1	-2.8%	2.8	-2.9	11.7%	0.1%	5.1%
CCSC1=C(C#N)C2(CCCC2)C(C#N)=C(N)N1	u	-4.6	-4.7	20µM*	-3.3%	-14.3%

Assay outcomes deposited in PubChem by National Center for Advancing Translational Sciences (NCATS).
